Measured values as given in PubChem BioAssay (NCI).
This is part of a sample that, as a whole, favours compounds with a hit. Of some 83,000 tested, about 20% had one in any assay.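 Method: cells in 96-well plates; compound added at one concentration; 48 h incubation; percent growth measured; values under 10 scored active.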 Unmarked numbers belong to inactive results. Active and inactive are the calls of the source.

tested on: EKVX NSCLC; assay: NCI-60 one-dose screen, 48 h (100 = growth as untreated, 0 = no growth, -100 = all killed); details: 10 µM unless noted
Protocol: Growth inhibition of the EKVX human Non-Small Cell Lung tumor cell line is measured as a screen for anti-cancer activity. Cells are grown in 96 well plates and exposed to the test compound for 48 hours. Compounds are tested at a single concentration, which is 10^-5 M for most compounds. The reported endpoint is percent growth (GI% or GIPRCNT), where numbers from 0 - 100% represent growth inhibition, and numbers from -100% - 0 represent cell death. For example, a value of 40 represents 60% growth inhibition. A value of 0 means no net growth occurred over the course of the experiment. A value of -40 indicates 40% of cells at the beginning of the experiment died by the end of the experiment. A value of -100 means all cells are dead at the end of the experiment.
NCI-60 Human Tumor Cell Lines Screen was performed using the standard one-dose NCI protocol, which is described in more detail at https://dtp.cancer.gov/discovery_development/nci-60/default.htm.
Compounds with GIPRCNT values below 10 were considered active. Activity score was based on GIPRCNT using the following formula: […]
Score is 0 for GIPRCNT values of 100 or above, 50 for GIPRCNT values of 0, and 100 for GIPRCNT values of -100.

Q: How did the growth turn out when `CNC(=O)c1[nH]cc(-c2ccc(OC)cc2)c1-c1cc(OC)c2c(c1OC)OCO2` was run?
A: Its growth is 96.8%.

Q: For `COC(=O)CC[C@@H]1O[C@@H](c2cccc(C(F)(F)F)c2)[C@@H](O)[C@H]1O`, which growth is on record?
A: Its growth is 97.7%.

Q: `COC(=O)c1c2c(c(C)[n+]([O-])c1C)C(=O)C(NCc1cccc(OC)c1)=CC2=O` was tested. Which growth did it give?
A: Its growth is 57.2%.

Q: `COc1cc2c(c(OC)c1OC)CCC(c1cccc(C(=O)Nc3cccc(Cl)c3)c1)O2` (stereo not given) was tested. Which growth did it give?
A: The growth was 64.2%.

Q: `COc1ccc(/C=N/NC(=O)c2ccc(-n3cc(-c4ccccc4)nn3)cc2)cc1OC` was tested. Which growth did it give?
A: The growth was 102%.

Q: With `O=C(Nc1nc2ccc(C(=O)N3CCN(/C=C/c4ccccc4)CC3)cc2s1)c1ccc(NCCc2ccccc2)c([N+](=O)[O-])c1` as the compound, how does the growth read?
A: Its growth is 50.6%.

Q: How did the growth turn out when `NC(=O)c1cccc(-n2ccc3cc(NC(=O)c4ccc(N5CCOCC5)c(C(F)(F)F)c4)ccc32)n1` was run?
A: Its growth is 47.8%.

Q: Which growth does the source give for `Cn1ccnc1C(=O)/C=C/c1ccc(C(=O)Nc2ccc(Cl)cc2)cc1` here?
A: The growth was 8.52% (active).

Q: Which growth does the source give for `c1ccc(Cn2cc3c(c2)-c2oncc2CC3)cc1` here?
A: The growth was 41.4%.

Q: Which growth does the source give for `N#CC1=C(N)Oc2c(c(=O)[nH]c3ccc(Cl)cc23)C12C(=O)c1ccccc1C2=O` here?
A: The growth was 95.2%.

Q: With `O=C1c2c(c3c4ccccc4[nH]c3c3ccc4ccccc4c23)C(=O)N1CCN1CCOCC1` as the compound, how does the growth read?
A: Its growth is 61.8%.

Q: `CC(C)=CCCC(C)c1ccc(C)c2c1OCN(CCCCCO)C2` (stereo not given) was tested. Which growth did it give?
A: The growth was 102%.

Q: With `COc1ccc(C2=C(Nc3ccc(C(=O)Nc4ccccc4)cc3)C(=O)N(C)C2=O)cc1` as the compound, how does the growth read?
A: The growth was 96.8%.

Q: How did the growth turn out when `COC(=O)CC[C@H](C)[C@H]1CC[C@H]2[C@@H]3CC[C@@H]4CC5(CC[C@]4(C)[C@H]3CC(=O)[C@]12C)Nc1ccccc1NC5=NC(C)(C)C` (stereo not given in full) was run?
A: The growth was 87.5%.

Q: With `COc1ccc(-c2nc3cc(C(=O)NCc4ccccc4)ccc3n2C2CCCCC2)cc1` as the compound, how does the growth read?
A: The growth was 46.4%.

Q: How did the growth turn out when `Nc1n[nH]c2ccc([C@H]3[C@@H]4C5CCC(C5)[C@@H]4c4c(ccc5[nH]ncc45)N3S(=O)(=O)C3CC3)cc12` (stereo not given in full) was run?
A: The growth was 29.8%.

Q: `O=C(O)c1cn(C2CC2)c2cc(N3CCN(C(=O)N(c4ccccc4)c4nc(-c5ccccc5)cs4)CC3)c(F)cc2c1=O` was tested. Which growth did it give?
A: The growth was 16.9%.

Q: `COc1cc(OC)c(/C=C/C(=O)c2c(OC)cccc2OC)c(OC)c1` was tested. Which growth did it give?
A: Its growth is 42.9%.

Q: Which growth does the source give for `C=CCc1c(O)c(C(=O)/C=C/c2ccccc2)c(OC)c2ccoc12` here?
A: Its growth is 64.6%.

Q: Which growth does the source give for `COc1cc2c(cc1OCCCN1CCN(CCCOc3cc4c(cc3OC)C(=O)N3CCC[C@H]3C=N4)CC1)C=CC(C)(C)O2` here?
A: The growth was -100% (active).

Q: For `C=C1C(=O)O[C@H]2[C@H]1CC/C(COC(=O)/C=C\C(=O)NCc1ccc(Cn3c(=O)sn(CCI)c3=O)cc1)=C\CC[C@@]1(C)O[C@@H]21`, which growth is on record?
A: Its growth is 61.7%.

Q: With `O=C1NC2(Nc3ccccc31)C(=O)Nc1c(Cl)cc(Cl)cc12` (stereo not given) as the compound, how does the growth read?
A: Its growth is 98.8%.

Q: `O=C(/C=C/c1cccc(Cl)c1)c1ccc(Nc2nc(Nc3ccc(F)cc3)nc(Nc3ccc(Cl)cc3)n2)cc1` was tested. Which growth did it give?
A: Its growth is 139%.

Q: `Nc1ncnc2c1C(c1ccc(Br)cc1)c1sc3c(F)cccc3c1O2` (stereo not given) was tested. Which growth did it give?
A: The growth was 69.3%.

Q: With `Cc1cn(-c2cc(NC(=O)c3cccc(C#Cc4cccc5[nH]nc(N)c45)c3)cc(C(F)(F)F)c2)cn1` as the compound, how does the growth read?
A: Its growth is 56.7%.

Q: `COc1ccc(-c2ccc(=O)oc2-c2cc(OC)c(OC)c(OC)c2)cc1O` was tested. Which growth did it give?
A: Its growth is 30.9%.

Q: For `C[C@@H](CO)[C@@H]1CCC=C2CC[C@]3(C)[C@H](CC[C@@H]4[C@@]5(C)CCCNC(C)(C)[C@@H]5CC[C@]43C)[C@H]21`, which growth is on record?
A: Its growth is 94.5%.

Q: How did the growth turn out when `Cc1ccc2c(Cn3cc(CSc4nc5ccccc5o4)nn3)cc(=O)oc2c1` was run?
A: The growth was 92.1%.

Q: Which growth does the source give for `Nc1cc(C(=O)NC[C@H]2CN(c3ccc(N4CCC(C(=O)O)CC4)cc3)C(=O)O2)ccc1Cl` here?
A: Its growth is 95.3%.

Q: How did the growth turn out when `O=C1/C(=C/c2cn(-c3ccccc3)nc2-c2ccccc2)SC(=S)N1C1CCCCC1` was run?
A: Its growth is 97.4%.

Q: Which growth does the source give for `C=C(C)[C@@H]1CC[C@]2(CO)CC[C@]3(C)[C@H](CC[C@@H]4[C@@]5(C)CC[C@H](NCO)C(C)(C)[C@@H]5CC[C@]43C)[C@@H]12` here?
A: The growth was 8.09% (active).

Q: How did the growth turn out when `CCOc1nc(-c2ccccc2)cc2c(O)c(C(=O)N/N=C/c3ccccc3)[nH]c(=O)c12` was run?
A: Its growth is 96.1%.

Q: For `Cc1c2cnccc2c(C)c2c1c1cc(C#N)ccc1n2C`, which growth is on record?
A: The growth was -3.54% (active).

Q: For `CCOC(=O)c1csc(NC(=O)COc2ccc(/C=C3\Oc4ccccc4C3=O)cc2)n1`, which growth is on record?
A: Its growth is 74%.

Q: For `COc1cc2ncnc(Nc3ccc(F)c(Cl)c3)c2cc1OCC(=O)N1CCN(c2ccccc2)CC1`, which growth is on record?
A: Its growth is 77.6%.

Q: Which growth does the source give for `CCCCCCCCCCCCCCCCOCCCOP(=O)(O)C1CCCN(O)C1=O` (stereo not given) here?
A: Its growth is 33.9%.

Q: How did the growth turn out when `Oc1c(I)cc(I)cc1CNCc1ccccn1` was run?
A: Its growth is 25.9%.

Q: `COc1ccc(-c2noc(C(=O)O)c2-c2cc(OC)c(OC)c(OC)c2)cc1` was tested. Which growth did it give?
A: Its growth is 44.1%.

Q: With `CCCC/C=C/[C@@H]1C[C@H]1CCO` as the compound, how does the growth read?
A: Its growth is 101%.

Q: Which growth does the source give for `OB1OCc2cc(/C=C/c3cccc(C(F)(F)F)c3)ccc21` here?
A: Its growth is 26.5%.
